Inconclusive results are not listed. Activity calls are given as the source filed them. Unless noted, the call rests on the fitted dose curve; in most records, active means well fitted curve in the direction sought with a large enough effect in the repeat runs; inconclusive means weak or mixed curves; inactive means no such curve, though single readings can be large; an effect the other way counts as inactive or inconclusive.

A short description of experiment [1]: qHTS assay to identify small molecule antagonists of the thyroid receptor (TR) signaling pathway - cell viability counter screen (AID 743064). Further: nearly all actives have a fitted effect of over 50% in size. The method, boiled down: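 Same-well viability check: GH3.TRE-Luc cells stimulated with 1 nM T3 alongside test compound for 23.5 h, followed by CellTiter-Fluor fluorescence.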
Experiment [2] is described as follows: qHTS assay to identify small molecule antagonists of the thyroid receptor (TR) signaling pathway (AID 743065). Further: nearly all actives have a fitted effect of over 55% in size. Further: potency means the concentration at half of the fitted maximal effect. The method in brief:
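GH3.TRE-Luc rat pituitary cells carrying two TR response elements driving luciferase were plated for 4 h, given compound plus 1 nM T3 (final), and incubated 23.5 h at 37 C. ONE-Glo luminescence measured reporter inhibition; CellTiter-Fluor fluorescence tracked cytotoxicity.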
(Quantitative high-throughput screening tests each substance at several concentrations.)

The subject of experiment [3] is thyroid hormone receptor (rat, GH3 cells). Put plainly: qHTS assay to identify small molecule agonists of the thyroid receptor (TR) signaling pathway (AID 743066; calls by dose curve; further: potency means the concentration at half of the fitted maximal effect).
The nature of experiment [4]: qHTS assay to identify small molecule antagonists of the estrogen receptor alpha (ER-alpha) signaling pathway - cell viability counter screen (AID 743074; calls by dose curve;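 further: HEK293 cells carrying ER-alpha-UAS-bla reporter stimulated with 17beta-estradiol; nearly all actives have a fitted effect of over 45% in size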).
The target of experiment [5] is Estrogen receptor (Homo sapiens) (UniProt P03372). Kind of experiment: qHTS assay to identify small molecule agonists of the estrogen receptor alpha (ER-alpha) signaling pathway (AID 743075; calls by dose curve;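 further: HEK293 GripTite cells with ER-alpha and UAS-driven beta-lactamase reporter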).
Sequence of Estrogen receptor (Homo sapiens) (P03372 whole entry, looked up): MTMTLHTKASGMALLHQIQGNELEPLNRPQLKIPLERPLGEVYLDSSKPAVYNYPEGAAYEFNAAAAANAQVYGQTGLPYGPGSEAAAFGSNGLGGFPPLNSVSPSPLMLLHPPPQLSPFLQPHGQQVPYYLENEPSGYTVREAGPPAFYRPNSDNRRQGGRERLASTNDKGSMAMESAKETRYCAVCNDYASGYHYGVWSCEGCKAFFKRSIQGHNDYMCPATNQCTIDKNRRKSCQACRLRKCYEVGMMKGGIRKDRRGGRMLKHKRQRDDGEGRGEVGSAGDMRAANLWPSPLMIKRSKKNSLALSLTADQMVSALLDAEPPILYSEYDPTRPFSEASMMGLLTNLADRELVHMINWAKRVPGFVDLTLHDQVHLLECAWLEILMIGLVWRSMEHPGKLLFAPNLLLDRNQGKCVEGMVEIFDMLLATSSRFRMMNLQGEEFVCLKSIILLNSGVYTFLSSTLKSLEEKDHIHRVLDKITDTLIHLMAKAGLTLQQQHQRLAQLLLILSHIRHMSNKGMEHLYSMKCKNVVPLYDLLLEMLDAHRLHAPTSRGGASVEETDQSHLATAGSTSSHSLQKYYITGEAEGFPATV
The target is the same in experiment [6]. Put plainly: qHTS assay to identify small molecule agonists of the estrogen receptor alpha (ER-alpha) signaling pathway using the BG1 cell line (AID 743079). Further: nearly all actives have a fitted effect of over 20% in size.
Experiment [7] in a line: qHTS assay to identify small molecule antagonists of the estrogen receptor alpha (ER-alpha) signaling pathway using the BG1 cell line (AID 743080; calls by dose curve;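 further: BG1 cells stimulated with 17beta-estradiol alongside compound; series mostly up to about 70 µM; nearly all actives have a fitted effect of over 25% in size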). The method in brief: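 Luciferase inhibition measured with ONE-Glo after 30 min at RT in BG1Luc4E2 cells given test compounds and 17beta-estradiol for 21.5 h at 37 C; CellTiter-Fluor viability read in the same wells beforehand.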

Experiment [8] can be described thus: qHTS assay to identify small molecule antagonists of the estrogen receptor alpha (ER-alpha) signaling pathway using the BG1 cell line - cell viability counter screen (AID 743081).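 Further: compound given together with 17beta-estradiol as the ER stimulus; series mostly up to about 70 µM; nearly all actives have a fitted effect of over 45% in size.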
Experiment [9] has as its target Aromatase (Homo sapiens) (UniProt P11511). Put plainly: qHTS assay to identify aromatase inhibitors (AID 743083). Further: series mostly up to about 70 µM; nearly all actives have a fitted effect of over 55% in size.
Experiment [10] can be described thus: qHTS assay to identify aromatase inhibitors - cell viability counter screen (AID 743084).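 Further: cells stimulated with testosterone during compound exposure; nearly all actives have a fitted effect of over 55% in size.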
Experiment [11] concerns the target Aryl hydrocarbon receptor (Homo sapiens) (UniProt P35869). Kind of experiment: qHTS assay to identify small molecule that activate the aryl hydrocarbon receptor (AhR) signaling pathway (AID 743085).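 Further: HG2L7.5c1 human HepG2 liver cells with stably integrated DRE-driven firefly reporter; series mostly up to about 70 µM; nearly all actives have a fitted effect of over 15% in size.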 The method in brief:
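Reporter assay in engineered HepG2 line HG2L7.5c1, whose plasmid carries twenty dioxin responsive elements upstream of firefly luciferase. Treatment lasted 24 h at 37C; ONE-Glo luminescence gauged induction.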

Experiment [12] can be described thus: qHTS assay to identify small molecule that activate the aryl hydrocarbon receptor (AhR) signaling pathway - cell viability counter screen (AID 743086).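 Further: HepG2 liver cells carrying the AhR DRE luciferase reporter; series mostly up to about 70 µM; nearly all actives have a fitted effect of over 45% in size.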 The method, boiled down: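 HepG2-AhR-luc (HG2L7.5c1) cells, 4000/well, were preincubated 5 h at 37C, exposed to compound in qHTS format for 24 hr at 37C, then given CellTiter-Fluor for 30 min; viability was read as fluorescence in the reporter wells.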

The nature of experiment [13]: qHTS assay to identify small molecule antagonists of the peroxisome proliferator-activated receptor gamma (PPARg) signaling pathway - cell viability counter screen (AID 743194). Further: nearly all actives have a fitted effect of over 55% in size. The method in brief:
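PPARg-UAS-bla HEK293H cells were plated, rested 5 h at 37 C, then treated with compounds plus rosiglitazone (50 nM final) for 17 h at 37 C; viability was then read by CellTiter-Glo luminescence after 30 min at room temperature.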

A short description of experiment [14]: qHTS assay for small molecule agonists of the antioxidant response element (ARE) signaling pathway - cell viability counter screen (AID 743203; calls by dose curve; further: nearly all actives have a fitted effect of over 55% in size). The method in brief: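 Cells (ARE-bla HepG2, 2,000/well) receive DMSO-dissolved compounds after a 5 hrs rest. Plates incubate 16 hrs at 37C/5% CO2. CellTiter-Glo luminescence is then recorded after 30 min at room temperature.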

Experiment [15] in a line: qHTS assay for small molecule activators of the heat shock response signaling pathway - cell viability counter screen (AID 743209). Further: nearly all actives have a fitted effect of over 50% in size. The method, boiled down:
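Quantitative HTS format, Tox21 10K library. HeLa cells carrying an HSE-driven beta-lactamase reporter were treated 5 h at 37 C, then assessed for viability by CellTiter-Glo luminescence.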

Experiment [16] is described as follows: qHTS assay for small molecule activators of the heat shock response signaling pathway (AID 743210; active means well fitted activation curve with a large enough effect in the signal ratio in the repeat runs, with a control signal flat, not every such curve was filed as active; the % refers to the signal ratio; further: series mostly up to about 63 µM). The method, boiled down: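 HSE-bla HeLa cells (beta-lactamase reporter under heat shock response elements) were exposed to compounds for 5 h at 37 C, then loaded with LiveBLAzer B/G FRET substrate for 2.5 h at room temperature before fluorescence reading.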

The target of experiment [17] is Peroxisome proliferator-activated receptor gamma (Homo sapiens) (UniProt P37231). Kind of experiment: qHTS assay to identify small molecule agonists of the peroxisome proliferator-activated receptor gamma (PPARg) signaling pathway (AID 743094; active means well fitted activation curve with a large enough effect in the signal ratio in the repeat runs, not every such curve was filed as active; the % refers to the signal ratio). The method, boiled down:
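Stably transfected HEK293H cells (GeneBLAzer PPARg UAS-bla) were incubated with test substances for 17 h at 37C after a 5 h pre-incubation; beta-lactamase activity was then detected by FRET substrate fluorescence.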

Experiment [18] can be described thus: qHTS assay for small molecule agonists of the antioxidant response element (ARE) signaling pathway (AID 743202; active means well fitted activation curve with a large enough effect in the signal ratio in the repeat runs, not every such curve was filed as active; the % refers to the signal ratio). The method, boiled down:
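Read-out: LiveBLAzer B/G FRET substrate fluorescence after 2 h at room temperature, following 16 h compound treatment at 37 C of HepG2 cells carrying an ARE-driven beta-lactamase reporter.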

Experiment [19] addresses Peroxisome proliferator-activated receptor gamma (Homo sapiens) (UniProt P37231). Kind of experiment: qHTS assay to identify small molecule antagonists of the peroxisome proliferator-activated receptor gamma (PPARg) signaling pathway (AID 743191; calls by dose curve; further: series mostly up to about 63 µM; nearly all actives have a fitted effect of over 30% in size). The method, boiled down:
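GeneBLAzer PPARg UAS-bla HEK293H cells carrying a UAS-driven beta-lactamase reporter were plated at 3000 cells/well, preincubated 5 h at 37C, then given compound for 17 h at 37C; LiveBLAzer B/G FRET substrate was read after 1 h at room temperature.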

Sequence of Peroxisome proliferator-activated receptor gamma (Homo sapiens) (P37231 whole entry, looked up): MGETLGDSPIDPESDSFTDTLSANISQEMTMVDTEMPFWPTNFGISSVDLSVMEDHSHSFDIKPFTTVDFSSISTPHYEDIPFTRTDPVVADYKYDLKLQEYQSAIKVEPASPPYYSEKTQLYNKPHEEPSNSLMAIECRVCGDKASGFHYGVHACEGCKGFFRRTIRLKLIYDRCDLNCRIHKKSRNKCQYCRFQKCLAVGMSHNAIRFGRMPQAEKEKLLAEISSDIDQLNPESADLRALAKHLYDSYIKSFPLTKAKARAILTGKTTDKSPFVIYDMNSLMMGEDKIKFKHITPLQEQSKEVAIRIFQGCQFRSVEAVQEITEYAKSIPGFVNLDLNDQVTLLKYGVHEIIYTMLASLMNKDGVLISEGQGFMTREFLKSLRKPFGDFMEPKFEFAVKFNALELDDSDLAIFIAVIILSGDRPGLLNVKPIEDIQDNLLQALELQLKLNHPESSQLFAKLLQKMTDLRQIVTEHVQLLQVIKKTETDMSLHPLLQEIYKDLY
Sequence of Aromatase (Homo sapiens) (P11511 whole entry, looked up): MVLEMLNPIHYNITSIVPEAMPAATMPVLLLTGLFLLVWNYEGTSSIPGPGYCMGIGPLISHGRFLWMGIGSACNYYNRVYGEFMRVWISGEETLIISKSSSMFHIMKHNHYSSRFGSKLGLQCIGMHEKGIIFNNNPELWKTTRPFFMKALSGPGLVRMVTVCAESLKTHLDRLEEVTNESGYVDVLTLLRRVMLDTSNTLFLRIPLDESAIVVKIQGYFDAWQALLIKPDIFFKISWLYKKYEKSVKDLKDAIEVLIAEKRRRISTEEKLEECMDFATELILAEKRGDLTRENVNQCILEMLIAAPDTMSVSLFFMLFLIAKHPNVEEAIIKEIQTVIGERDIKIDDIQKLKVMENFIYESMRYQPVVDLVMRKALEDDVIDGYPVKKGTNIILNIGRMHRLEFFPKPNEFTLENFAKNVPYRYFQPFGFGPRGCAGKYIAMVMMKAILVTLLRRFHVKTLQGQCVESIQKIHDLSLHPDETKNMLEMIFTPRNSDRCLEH
Sequence of Aryl hydrocarbon receptor (Homo sapiens) (P35869 whole entry, looked up): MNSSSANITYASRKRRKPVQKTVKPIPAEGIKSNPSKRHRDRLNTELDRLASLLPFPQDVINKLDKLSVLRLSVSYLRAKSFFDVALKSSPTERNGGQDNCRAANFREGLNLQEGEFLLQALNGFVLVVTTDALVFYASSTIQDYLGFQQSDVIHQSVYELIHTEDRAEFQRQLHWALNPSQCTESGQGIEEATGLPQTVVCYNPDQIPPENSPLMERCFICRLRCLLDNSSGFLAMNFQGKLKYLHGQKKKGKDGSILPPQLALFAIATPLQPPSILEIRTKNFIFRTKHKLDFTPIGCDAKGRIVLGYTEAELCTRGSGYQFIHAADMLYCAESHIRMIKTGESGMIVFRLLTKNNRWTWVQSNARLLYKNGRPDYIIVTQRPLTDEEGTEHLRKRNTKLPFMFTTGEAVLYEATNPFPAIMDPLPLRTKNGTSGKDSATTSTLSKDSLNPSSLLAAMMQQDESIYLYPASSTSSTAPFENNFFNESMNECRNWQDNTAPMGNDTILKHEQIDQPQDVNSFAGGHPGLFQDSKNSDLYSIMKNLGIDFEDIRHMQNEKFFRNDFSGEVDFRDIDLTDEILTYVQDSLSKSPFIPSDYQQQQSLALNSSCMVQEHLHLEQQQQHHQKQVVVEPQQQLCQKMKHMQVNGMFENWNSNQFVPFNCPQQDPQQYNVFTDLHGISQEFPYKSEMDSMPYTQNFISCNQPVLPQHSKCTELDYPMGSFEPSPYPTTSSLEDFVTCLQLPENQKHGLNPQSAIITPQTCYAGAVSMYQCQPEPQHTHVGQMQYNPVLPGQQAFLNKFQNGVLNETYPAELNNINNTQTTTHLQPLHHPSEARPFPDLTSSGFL

As to `CNc1ncnc2nc[nH]c12`, the Potency entry in [1], in [2], in experiment [3], in [5], in experiment [6] and in experiment [7] was “inactive” in each case. Besides, the Potency entry in experiment [9], in [10], in experiment [11], in experiment [12] and in [13] was “inactive” each time. The outcome in [4], in experiment [8], in experiment [14], in experiment [15] and in experiment [16] was inactive.
As to `CCCCCN(CCCCC)C(=O)C(CCC(=O)O)NC(=O)c1ccc(Cl)c(Cl)c1` (stereo unspecified), the Potency result in experiment [1], in experiment [2], in experiment [3], in experiment [5], in [7] and in experiment [9] was “inactive” throughout. In addition, the Potency result in [10], in experiment [11] and in experiment [13] was “inactive” each time. Further, the result in [4], in experiment [8], in experiment [17], in [14] and in [15] was inactive.
For the compound `O=C(O)c1ccccc1-c1ccc(C(F)(F)F)cc1`, the Potency entry in experiment [1], in experiment [2], in [3], in [5], in experiment [6] and in experiment [7] was “inactive” throughout. The Potency result in [9], in [10], in [11] and in experiment [18] was “inactive” each time. The result in experiment [4], in [8], in experiment [14], in experiment [15] and in experiment [16] was inactive.
As to `CCCCCCOC(=O)c1ccccc1O`, the Potency entry in experiment [1], in experiment [2], in experiment [3], in experiment [5], in experiment [7] and in experiment [9] was “inactive” in each case. For the same compound, the Potency entry in experiment [10], in experiment [11], in experiment [12], in [13] and in experiment [18] was “inactive” throughout. The compound was classed as inactive in experiment [4], in experiment [8], in experiment [17], in experiment [14] and in experiment [16].
On to `COc1cc(O)cc(O)c1`, for which the Potency result in experiment [1], in experiment [2], in experiment [3], in experiment [7], in experiment [9] and in experiment [10] was “inactive” in each case. Further, the call in experiment [4], in experiment [8], in [19], in [14] and in experiment [15] was inactive.
Consider `CC(C)(O)Cc1ccccc1`, for which the Potency entry in experiment [1], in [2], in experiment [3], in experiment [5], in [6] and in experiment [7] was “inactive” each time. Further, the Potency result in experiment [9], in experiment [10], in experiment [11], in experiment [13] and in [18] was “inactive” throughout. The result in experiment [4], in experiment [8], in experiment [17], in experiment [19], in experiment [14] and in experiment [15] was inactive. Also, in [16], the call was inactive.
With `CC/C=C\CCCCO`, the Potency result in experiment [1], in experiment [2], in experiment [3], in [5], in experiment [6] and in [7] was “inactive” each time. Besides, the Potency result in experiment [9], in [10], in experiment [11], in experiment [13] and in experiment [18] was “inactive” in each case. For the same compound, the compound was classed as inactive in experiment [4], in experiment [8], in experiment [17], in experiment [14], in experiment [15] and in experiment [16].
Regarding `C/C=C1\C(=O)C[C@H]2[C@@H]3CCC4=CC(=O)CC[C@]4(C)[C@H]3CC[C@]12C`, the Potency entry in experiment [1], in experiment [3], in experiment [5], in [7], in experiment [9] and in [10] was “inactive” throughout. Also, the Potency result in experiment [11] and in experiment [12] was “inactive” each time. The Potency in [2] was 30 µM (active). The outcome in experiment [4], in experiment [8], in [14] and in experiment [16] was inactive.
As to `COC[C@H](c1ccc(C(F)(F)F)cc1)N1CCN(C2(C)CCN(C(=O)c3c(C)ncnc3C)CC2)C[C@H]1C`, the Potency entry in experiment [1], in [2], in experiment [3], in [5], in experiment [6] and in experiment [7] was “inactive” in each case. Further, the Potency entry in [10], in experiment [11], in experiment [12] and in [13] was “inactive” throughout. Moreover, the result in [4], in experiment [14], in [15] and in experiment [16] was inactive.
As for `N#CCc1ccccc1[N+](=O)[O-]`, the Potency result in experiment [1], in experiment [2], in experiment [3], in experiment [9], in experiment [10] and in experiment [12] was “inactive” in each case. Further, the result in experiment [4], in experiment [8], in [19], in experiment [14], in experiment [15] and in experiment [16] was inactive.
With `OC/C=C/c1ccccc1`, the Potency entry in experiment [1], in experiment [2], in [3], in experiment [9], in experiment [10] and in experiment [11] was “inactive” each time. The Potency entry in experiment [12], in [13] and in experiment [18] was “inactive” each time. Also, the compound was classed as inactive in [4], in experiment [8] and in [14].
As for `CCCC=O`, the Potency entry in [1], in experiment [2], in [3], in experiment [9], in [10] and in [11] was “inactive” throughout. The Potency result in experiment [12] and in [13] was “inactive” throughout. In addition, the compound was classed as inactive in experiment [4], in [8], in [19], in experiment [14], in experiment [15] and in experiment [16].
As for `CC(CCO)CCCC(C)(C)O` (stereo unspecified), the Potency result in experiment [1], in experiment [2], in [9], in experiment [10], in [11] and in experiment [12] was “inactive” in each case. For the same compound, the Potency result in experiment [13] was “inactive”. Further, in experiment [3], the Potency is 27.3 µM (active). Further, the call in experiment [4], in [8], in [17], in experiment [19], in experiment [14] and in [15] was inactive. The compound was called inactive in experiment [16].
In the case of `CC1=CC(=O)CCC1`, the Potency entry in experiment [1], in experiment [2], in experiment [3], in [9], in experiment [10] and in experiment [11] was “inactive” throughout. The Potency result in experiment [18] was “inactive”. In addition, the compound was classed as inactive in experiment [4], in [8], in [17], in experiment [19], in experiment [14] and in [15]. The compound was classed as inactive in experiment [16].
`N[C@@H](CS)C(=O)O`: the Potency entry in experiment [1], in [2], in experiment [3], in [9], in experiment [10] and in experiment [11] was “inactive” throughout. The Potency result in [12], in experiment [13] and in experiment [18] was “inactive” throughout. For the same compound, the compound was called inactive in experiment [4], in experiment [8], in [17], in experiment [14], in experiment [15] and in experiment [16].
Regarding `COc1cccc(OC)c1`, the Potency result in [1], in [2], in experiment [3], in experiment [9], in experiment [10] and in [11] was “inactive” in each case. Further, the Potency result in [12] and in experiment [13] was “inactive” each time. Further, the compound was classed as inactive in [4], in experiment [8], in experiment [17], in [19], in experiment [14] and in experiment [15]. Moreover, the outcome in experiment [16] was inactive.

(Values after PubChem BioAssay (Tox21).)
